Measurements: PubChem BioAssay

Each compound was assayed against Calmodulin-1 (Homo sapiens) (UniProt P0DP23) (assay: small molecules binding Ca-loaded calmodulin-1 – biochemical, small-molecule microarray, Cy5-labelled CALM1, plus calcium, artefact control for SMM control-protein annotation, profiling panel (AID 1112;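 further: score merges spot fluorescence with signal to noise from triplicate slides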)). Settings: Cy5-CALM1 binding fluorescence, higher = more signal.

In order of falling composite z-score:
1. O=C(CS)NCCCCCNC(=O)[C@H]1C[C@H]2C(=O)N3CCC[C@H]3C(=O)N2[C@H]1c1ccc(O)cc1  1.22
2. CCCC[C@@H]1C[C@H]1[C@@H](NC(=O)c1ccccc1)c1ccccc1C(F)(F)F  1.09
3. [N-]=[N+]=NCc1ccccc1C[C@]1(C(=O)N2CCCCC2)N=C(c2ccc(OCCCO)cc2)O[C@H]1c1ccccc1CN=[N+]=[N-]  0.855
4. C[C@]1(C(=O)NCc2ccccc2)c2ccccc2C(=O)N(Cc2cc(C(F)(F)F)cc(C(F)(F)F)c2)[C@H]1c1ccc(CO)cc1  0.844
5. CCCC=C(CCC)[C@@H](NC(=O)c1ccc(C(F)(F)F)cc1)c1ccccc1  0.793
6. COCCOC(=O)N1C(=O)[C@@]2(c3cc(C#CC4=CCCCC4)ccc31)[C@H](c1ccc(O)cc1)N1[C@H](c3ccccc3)[C@H](c3ccccc3)OC(=O)[C@H]1[C@@H]2C(=O)N1CCCCCCC1  0.716
7. COCCOC(=O)N1C(=O)[C@@]2(c3cc(C#CCNC(N)=O)ccc31)[C@H](C(=O)N1CCCCCCC1)[C@H]1C(=O)O[C@H](c3ccccc3)[C@H](c3ccccc3)N1[C@@H]2c1ccccc1OCCO  0.632
8. O=C1O[C@H](c2ccccc2)[C@H](c2ccccc2)N2[C@H]1[C@@H](C(=O)Nc1nc3ccccc3s1)[C@]1(C(=O)Nc3ccc(C#CC4(O)CCCCCC4)cc31)[C@H]2c1ccc(O)cc1  0.597
9. CCOC(=O)C1=C[C@@H](c2ccccc2)N(S(=O)(=O)c2ccc(C)cc2)[C@H]1c1ccc(F)cc1  0.342
10. C=CCN1C(=O)[C@]2(O[C@H](CCn3cc(CCO)nn3)[C@@H]([Si](C)(C)c3ccc(OC)cc3)[C@@H]2C)c2cc(NC(=O)c3ccc(OC)cc3)ccc21  0.336
11. COC(=O)C[C@H]1O[C@]2(C(=O)N(Cc3ccccc3)c3ccc(I)cc32)[C@@H](C)[C@@H]1[Si](C)(C)c1ccc(OC)cc1  0.286
12. NC(=O)NCC#Cc1ccc2c(c1)[C@]1(C(=O)N2)[C@H](c2ccccc2OCCO)N2[C@H](c3ccccc3)[C@H](c3ccccc3)OC(=O)[C@H]2[C@@H]1C(=O)N1CCN(c2ncccn2)CC1  0.263
13. COc1cc2c(cc1OC)CN(C(=O)[C@@H]1[C@H]3C(=O)O[C@H](c4ccccc4)[C@H](c4ccccc4)N3[C@H](c3ccccc3OCCO)[C@@]13C(=O)Nc1ccccc13)CC2  0.234
14. C=C(COC)/C(=C/C[C@H](OC(C)=O)c1ccc(OCCO)cc1)c1cnc2ccccc2c1  0.214
15. C=CCN1C(=O)[C@@]2(Cc3ccccc3)N=C(c3ccc(OCCCO)cc3)O[C@H]2c2ccccc21  0.192
16. CCOC(=O)C[C@H]1[C@H](OC(=O)Cc2ccc3c(c2)OCO3)[C@@H](NC(=O)c2ccc3ccccc3c2)c2cc(OCCCO)ccc2N1C(=O)Cc1ccc(OC)cc1  0.139
17. C=C(COC)/C(=C/C[C@@H](OC(C)=O)c1cccc(OCCO)c1)c1cc(C(=O)OC)ccc1OC  -0.0115
18. CO[C@@H]1COC(=O)[C@H](C)NC(=O)CC=C[C@@H](C)[C@H](NS(=O)(=O)c2ccc(C)cc2)COC(=O)CC=C[C@@H]1C  -0.239
19. COC(=O)[C@H]1[C@@H]2COc3ccccc3[C@H]2N[C@H]1C(=O)OC  -0.266
20. CCc1cccc(NC(=O)O[C@H]2[C@H](OC(=O)Nc3ccccc3)[C@@H](OC(=O)Nc3ccccc3)[C@@H](OC)O[C@@H]2CO)c1  -0.291
21. CC(=O)Nc1ccc([C@H]2[C@H](C)CC[C@H]3C(=O)N4[C@@H](CC[C@@H](C)[C@@H]4c4ccc(NC(C)=O)cc4)C(=O)N32)cc1  -0.346
22. CCC(=O)[C@]12O[C@@]3([C@@H]4C(=O)OCC[C@@H]41)N(CC)C(C)=C(C(=O)OC)[C@@H](c1ccccc1)N3C2=O  -0.382
23. CSCC[C@@H]1NC(=O)CC=C[C@@H](C)COC(=O)[C@H](CCSC)NC(=O)CC=C[C@@H](C)COC1=O  -0.58
24. CO[C@H]1O[C@H](CO)[C@@H](OC(=O)Nc2ccccc2)[C@H](OC(=O)Nc2ccc3c(c2)OCO3)[C@@H]1OC(=O)Nc1ccc2c(c1)OCO2  -0.819
25. CO[C@@H]1COC(=O)[C@H](C)NC(=O)CC=C[C@@H](C)[C@H](OC)COC(=O)[C@H](C)NC(=O)CC=C[C@H]1C  -1.26
26. CC(=O)NCCCC[C@@H]1NC(=O)[C@H]2C[C@@H](C(=O)NCCCCCCN(C)C)[C@@H](c3cccc(OCCO)c3)N2C1=O  -1.32
27. CO[C@H]1COC(=O)CC=C[C@H](C)COC(=O)[C@@H](OCc2ccccc2)C=C[C@@H]1C  -2.68
